Source: PubChem BioAssay (Tox21)
Inconclusive results are not listed. Activity calls are given as the source filed them. Unless noted, calls follow the shape of the dose curve; as a rule, active = well fitted curve in the direction sought with a large enough effect in the repeat runs; inconclusive = weak or mixed curves; inactive = no such curve, though single readings can be large; an effect the other way counts as inactive or inconclusive.

What was measured:
[1] = A CellTox Green Cytotoxicity Assay to monitor cytotoxicity in HepG2 cells - 8 hour (AID 1224890); also: nearly all actives have a fitted effect of over 45% in size; also: potency is read from the fitted curve at half-maximal effect
In short: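 Continuous culture of HepG2 cells with a membrane-impermeant DNA dye; rising fluorescence marks dead cells. Compound exposure lasted up to 40 h at 37 C, with reads every 8 h from 0 h.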

[2] = qHTS assay to identify small molecule antagonists of the estrogen receptor alpha (ER-alpha) signaling pathway using the BG1 cell line in the presence of 0.1 nM 17-beta-estradiol - cell viability counter screen (AID 1259241); also: nearly all actives have a fitted effect of over 40% in size; also: potency is read from the fitted curve at half-maximal effect
In short: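 Cytotoxicity counter-screen: live-cell protease activity measured by fluorescence (30 min reagent step) in the same wells. Cells were VM7Luc4E2 with endogenous ER-alpha and ERE-driven luciferase, treated 22 hr at 37C alongside 0.1 nM 17beta-estradiol final.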

[3] = qHTS assay to identify small molecule antagonists of the androgen receptor (AR) signaling pathway using the MDA cell line in the presence of 0.5 nM R1881 - cell viability counter screen (AID 1259242); also: nearly all actives have a fitted effect of over 45% in size; also: potency is read from the fitted curve at half-maximal effect
In short: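 Fluorescence from CellTiter-Fluor, which reports protease activity of live cells, was read 30 min after reagent addition to MDA-kb2 cells that had been incubated 16 hr with compound and 0.5 nM R1881.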

[4] = biological target: Estrogen receptor (Homo sapiens) (UniProt P03372); assay: qHTS assay to identify small molecule antagonists of the estrogen receptor alpha (ER-alpha) signaling pathway using the BG1 cell line in the presence of 0.1 nM 17-beta-estradiol (AID 1259244); also: nearly all actives have a fitted effect of over 50% in size; also: potency is read from the fitted curve at half-maximal effect
In short: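 Quantitative high-throughput screen in VM7Luc4E2 cells: compound plus 0.1 nM E2 (final), 22 h, 37C, 5% CO2; ONE-Glo added, 30 min room temperature, luminescence measured.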

[5] = qHTS assay to identify small molecule phospholipidosis (PLD) inducers (AID 1259344; active = well fitted curve in the direction sought with a large enough effect; an effect the other way counts as inactive or inconclusive)
In short: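 HepG2 cells grown on collagen I take up LipidTOX Red while exposed to compound for 24 h; after fixation they are imaged at 20x and pit metrics are extracted.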

[6] = qHTS assay to identify small molecule HDAC inhibitors (AID 1259364); also: nearly all actives have a fitted effect of over 45% in size; also: potency is read from the fitted curve at half-maximal effect
In short: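 Endogenous HDAC class I/II activity was measured in wild-type HCT-116 cells by HDAC-Glo luminescence after 2 h compound treatment.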

[7] = qHTS assay to identify small molecule HDAC inhibitors - cell viability counter screen (AID 1259365); also: series mostly up to about 92 µM; nearly all actives have a fitted effect of over 50% in size
In short: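 CellTiter-Glo luminescence (30 min, room temperature) reported viability after a 2 h compound exposure at 37 C. Cells: wild-type HCT-116, 1,500 per well, seeded the night before.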

[8] = qHTS assay to identify small molecule antagonists of the sonic hedgehog signaling (Shh) pathway - cell viability counter screen (AID 1259367); also: nearly all actives have a fitted effect of over 55% in size
In short: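 After a 4 hr settling period, 3T3 Gli1-Luc cells were treated with DMSO-dissolved chemicals and conditioned medium, kept 24 hr at 37C in 5% CO2, and assayed for viability by CellTiter-Fluor fluorescence following 1 hr reagent incubation.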

[9] = qHTS assay to identify small molecule agonists of the sonic hedgehog signaling (Shh) pathway (AID 1259368; calls by dose curve;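 also: NIH/3T3-derived 3T3Gli1-Luc cells carrying a stable Gli1-driven firefly luciferase reporter; series mostly up to about 92 µM; nearly all actives have a fitted effect of over 15% in size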)
In short: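 Luminescent signal was taken as a measure of Gli1-controlled luciferase expression in stably transfected NIH/3T3-derived cells that had been treated for 24 hr with compounds delivered in DMSO.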

[10] = qHTS assay to identify small molecule antagonists of the sonic hedgehog signaling (Shh) pathway (AID 1259369; calls by dose curve; also: nearly all actives have a fitted effect of over 45% in size; also: potency is read from the fitted curve at half-maximal effect)
In short: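 Screening used 3T3Gli1-Luc cells at 2,000 per well, compounds delivered in DMSO, and conditioned medium as agonist stimulus; plates incubated 24hr at 37 C and 5% CO2 before a 30min luciferase step.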

[11] = biological target: Estrogen receptor beta (Homo sapiens) (UniProt Q92731); assay: qHTS assay to identify small molecule agonists of the estrogen receptor beta (ER-beta) signaling pathway (AID 1259377; active = well fitted activation curve with a large enough effect in the signal ratio in the repeat runs, not every such curve was filed as active; the % refers to the signal ratio; also: potency is read from the fitted curve at half-maximal effect)
In short: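 Ratiometric beta-lactamase FRET read-out came after 2 h substrate loading at room temperature. It followed 16 h compound treatment at 37C of GripTite HEK293T cells carrying a UAS-bla reporter, plated in 2% charcoal-stripped FBS medium.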

[12] = biological target: Estrogen receptor beta (Homo sapiens) (UniProt Q92731); assay: qHTS assay to identify small molecule antagonists of the estrogen receptor beta (ER-beta) signaling pathway (AID 1259378; active = well fitted inhibition curve with a large enough effect in the signal ratio in the repeat runs, not every such curve was filed as active; the % refers to the signal ratio; also: potency is read from the fitted curve at half-maximal effect)
In short: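 ER-beta-UAS-bla HEK293T (GripTite) cells in 2% charcoal-stripped FBS medium were preincubated 6 hr at 37C, dosed with compound, then stimulated with 1 nM E2 (final) for 16 hr; beta-lactamase reporter read by B/G FRET fluorescence after 2 hr substrate loading.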

[13] = qHTS assay to identify small molecule agonists of the androgen receptor (AR) signaling pathway in the presence of an antagonist - cell viability counter screen (AID 1259379); also: nearly all actives have a fitted effect of over 25% in size; also: potency is read from the fitted curve at half-maximal effect
In short: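 In MDA-kb2 cells (human breast carcinoma, MMTV-luciferase), compounds at 15 concentrations plus 3.0uM nilutamide; 16 hr, 37C, 0% CO2; CellTiter-Fluor fluorescence read for viability.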

[14] = qHTS assay to identify small molecule agonists of the estrogen receptor beta (ER-beta) signaling pathway - cell viability counter screen (AID 1259380); also: nearly all actives have a fitted effect of over 30% in size; also: potency is read from the fitted curve at half-maximal effect
In short: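 Viability of ER-beta-UAS-bla HEK293T cells was determined by CellTiter-Glo luminescence following 16 hr treatment with test compounds at 37C.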

[15] = qHTS assay to identify small molecule antagonists of the estrogen receptor beta (ER-beta) signaling pathway - cell viability counter screen (AID 1259382); also: series mostly up to about 92 µM; nearly all actives have a fitted effect of over 55% in size
In short: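 Tox21 10K library tested in qHTS format on ER-beta-bla HEK293T cells stimulated with 1nM E2; 16 hr treatment at 37C. Same-well CellTiter-Glo luminescence served as the cell viability measure.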

[16] = biological target: Estrogen receptor (Homo sapiens) (UniProt P03372); assay: qHTS assay to identify small molecule agonists of the estrogen receptor alpha (ER-alpha) signaling pathway in the presence of an antagonist (AID 1259383; calls by dose curve; also: nearly all actives have a fitted effect of over 15% in size; also: potency is read from the fitted curve at half-maximal effect; as to activation: top concentration of the series differs between compounds)
In short: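 In VM7Luc4E2 cells, 4,000 per well, compounds at 15 concentrations were co-incubated 22hr at 37C with 10.0nM final ICI-182,780. Luminescence from the stably transfected 4×ERE-luciferase reporter was recorded 30min after ONE-Glo addition.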

[17] = qHTS assay to identify small molecule agonists of the sonic hedgehog signaling (Shh) pathway - cell viability counter screen (AID 1259366); also: nearly all actives have a fitted effect of over 50% in size
In short: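 Cytotoxicity counter screen: CellTiter-Fluor reagent added after 23 h compound exposure, then 1 h at 37C and fluorescence read. Cells were 3T3 Gli1-Luc, seeded 2,000 per well and dosed 4 h post-plating.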

[18] = qHTS assay to identify small molecule agonists or antagonists of the thyroid stimulating hormone receptor (TSHR) signaling pathway - wild type cell line counter screen (AID 1259384; calls by dose curve)
In short: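 Wild-type HEK293 cells were plated 18 h at 37 C/5% CO2, pin-dosed with compound plus Ro20-1724 medium, held 30 min at room temperature, then given cAMP-d2 and anti-cAMP-cryptate; fluorescence was read after 1 h. Fifteen concentrations, triplicate.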

Measured: Potency

Sequence of Estrogen receptor (Homo sapiens) (P03372 whole entry, looked up): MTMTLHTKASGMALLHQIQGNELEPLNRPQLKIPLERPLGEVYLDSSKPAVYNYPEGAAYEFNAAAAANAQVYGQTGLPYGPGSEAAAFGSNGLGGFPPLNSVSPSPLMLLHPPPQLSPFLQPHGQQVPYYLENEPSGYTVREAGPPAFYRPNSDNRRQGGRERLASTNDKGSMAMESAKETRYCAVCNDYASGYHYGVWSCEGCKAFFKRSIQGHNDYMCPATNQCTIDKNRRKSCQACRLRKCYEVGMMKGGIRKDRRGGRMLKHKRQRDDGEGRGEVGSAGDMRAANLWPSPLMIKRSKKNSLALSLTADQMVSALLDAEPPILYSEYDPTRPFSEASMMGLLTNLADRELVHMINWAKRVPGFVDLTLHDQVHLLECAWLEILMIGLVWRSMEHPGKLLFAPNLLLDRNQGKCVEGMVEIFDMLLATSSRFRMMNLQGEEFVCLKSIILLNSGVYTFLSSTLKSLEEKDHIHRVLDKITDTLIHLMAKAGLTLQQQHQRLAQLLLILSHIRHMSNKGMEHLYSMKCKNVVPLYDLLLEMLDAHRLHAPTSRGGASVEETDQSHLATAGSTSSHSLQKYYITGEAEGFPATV
Sequence of Estrogen receptor beta (Homo sapiens) (Q92731 whole entry, looked up): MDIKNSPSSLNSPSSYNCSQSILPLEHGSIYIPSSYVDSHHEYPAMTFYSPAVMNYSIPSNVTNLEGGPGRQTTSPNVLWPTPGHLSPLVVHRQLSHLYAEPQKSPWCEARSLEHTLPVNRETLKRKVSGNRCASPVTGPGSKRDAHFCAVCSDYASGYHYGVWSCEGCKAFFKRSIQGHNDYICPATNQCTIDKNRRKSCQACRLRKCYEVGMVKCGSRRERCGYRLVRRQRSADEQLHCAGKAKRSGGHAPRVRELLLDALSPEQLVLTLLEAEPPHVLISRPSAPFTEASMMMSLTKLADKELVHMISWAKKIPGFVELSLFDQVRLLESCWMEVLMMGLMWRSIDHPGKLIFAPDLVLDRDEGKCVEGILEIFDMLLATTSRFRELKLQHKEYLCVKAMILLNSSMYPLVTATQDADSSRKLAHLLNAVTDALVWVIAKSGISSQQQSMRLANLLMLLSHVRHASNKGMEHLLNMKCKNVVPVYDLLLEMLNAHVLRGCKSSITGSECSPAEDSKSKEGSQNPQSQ

CC[N+](CC)(CCNC(=O)C(=O)NCC[N+](CC)(CC)Cc1ccccc1Cl)Cc1ccccc1Cl
inactive: [1] | [2] | [3] | [4] | [5] | [6] | [7] | [8] | [9] | [10] | [11] | [12] | [13] | [14] | [15] | [16]

CC(C)Nc1cccnc1N1CCN(C(=O)c2cc3cc(NS(C)(=O)=O)ccc3[nH]2)CC1
inactive: [1] | [2] | [3] | [4] | [5] | [6] | [7] | [8] | [9] | [11] | [13] | [16]
active: [14] 26.6 µM

O=C1C(=O)c2ccccc2C(O)=C1C1CCC(c2ccc(Cl)cc2)CC1 (stereo not drawn)
inactive: [1] | [5] | [6] | [7] | [17] | [8] | [9] | [11] | [16]
active: [2] 26.6 µM | [3] 23.7 µM | [4] 26.6 µM | [13] 23.7 µM | [14] 2.66 µM

O=C(O)CCc1nc(-c2ccccc2)c(-c2ccccc2)o1
inactive: [1] | [2] | [3] | [4] | [5] | [6] | [7] | [17] | [8] | [9] | [10] | [11] | [13] | [15] | [16] | [18]

CC(C)(C)C(=O)C(=O)O
inactive: [1] | [2] | [3] | [4] | [6] | [7] | [17] | [8] | [9] | [10] | [11] | [13] | [14] | [15] | [16]

CC(CO)CO
inactive: [1] | [2] | [3] | [4] | [6] | [7] | [17] | [8] | [9] | [10] | [13] | [14] | [15] | [16] | [18]

CCC(C)COC(C)=O (stereo not drawn)
inactive: [1] | [2] | [3] | [4] | [6] | [7] | [17] | [8] | [9] | [10] | [13] | [14] | [15] | [16] | [18]

N#CCCN(CCO)CCO
inactive: [1] | [2] | [3] | [4] | [6] | [7] | [17] | [8] | [9] | [10] | [13] | [14] | [15] | [16] | [18]

CCOc1ccccc1O[C@H](c1ccccc1)[C@H]1CNCCO1
inactive: [1] | [2] | [3] | [4] | [5] | [6] | [7] | [9] | [10] | [13] | [14] | [15] | [16] | [18]

CC(=O)N/N=C/c1ccc([N+](=O)[O-])o1
inactive: [1] | [2] | [3] | [4] | [5] | [6] | [8] | [9] | [12] | [13] | [14] | [15] | [16] | [18]
active: [10] 26.6 µM

CN(C)CCN1C(=O)c2ccccc2N(C)c2ccccc21
inactive: [1] | [2] | [3] | [4] | [5] | [6] | [7] | [17] | [8] | [10] | [11] | [13] | [14] | [15] | [16] | [18]

CCOC(=O)C1=C(C)NC(C)=C(C(=O)OC)C1c1cccc(Cl)c1Cl (stereo not drawn)
inactive: [1] | [2] | [3] | [4] | [5] | [6] | [7] | [17] | [8] | [9] | [11] | [13] | [15] | [16] | [18]

COC(=O)CS
inactive: [1] | [2] | [3] | [4] | [7] | [17] | [8] | [9] | [11] | [13] | [15] | [16] | [18]
active: [6] 26.3 µM

CCOC(=O)c1ccc(OCCN2C[C@H](O)[C@@H](O)[C@H](O)[C@H]2CO)cc1
inactive: [1] | [2] | [3] | [4] | [5] | [6] | [7] | [17] | [8] | [9] | [10] | [13] | [14] | [15] | [16]

C=Cc1ccc(S(=O)(=O)O)cc1
active: [1] 54.9 µM | [10] 61.1 µM
inactive: [2] | [3] | [4] | [5] | [6] | [17] | [9] | [11] | [12] | [13] | [14] | [15] | [16] | [18]

COC(=O)C1=C(C)NC(C)=C(C(=O)O[C@@H]2CCCN(Cc3ccccc3)C2)[C@@H]1c1cccc([N+](=O)[O-])c1
active: [12] 26.6 µM
inactive: [1] | [2] | [3] | [4] | [5] | [6] | [7] | [9] | [11] | [13] | [14] | [15] | [16] | [18]

C=C1c2cccc(O)c2C(O)=C2C(=O)[C@]3(O)C(O)=C(C(N)=O)C(=O)[C@@H](N(C)C)[C@@H]3[C@@H](O)[C@H]12
inactive: [1] | [2] | [3] | [4] | [5] | [6] | [7] | [17] | [8] | [9] | [11] | [13] | [14] | [15] | [16]

O=C(CCc1ccc(O)cc1)c1c(O)cc(O)cc1O
active: [11] 7.01 µM | [16] 24.9 µM
inactive: [1] | [2] | [3] | [4] | [6] | [7] | [17] | [8] | [9] | [14] | [15] | [18]
